# Assay results reported in the supplement of paper PMC8728848.
# Many of the other results were omitted from the sample, so the strongest signals are more common in it than they were.
# B1: MUC1-SEA-mFcIgG2a (Homo sapiens), P15941 (SEA domain only) (protein)
# chain: DAAQPARRAVRSSSELTSEQKLISEEDLSRLVHNGTSARATTTPASKSTPFSIPSHHSDTPTTLASHSTKTDASSTHHSTVPPLTSSNHSTSPQLSTGVSFFFLSFHISNLQFNSSLEDPSTDYYQELQRDISEMFLQIYKQGGFLGLSNIKFRPGSVVVQLTLAFREGTINVHDVETQFNQYKTEAASRYNLTISDASVSDVPFPFSAQSGSDDDDKALEPRGPTIKPCPPCKCPAPNLLGGPSVFIFPPKIKDVLMISLSPIVTCVVVDVSEDDPDVQISWFVNNVEVHTAQTQTHREDYNSTLRVVSALPIQHQDWMSGKEFKCKVNNKDLPAPIERTISKPKGSVRAPQVYVLPPPEEEMTKKQVTLTCMVTDFMPEDIYVEWTNNGKTELNYKNTEPVLDSDGSYFMYSKLRVEKKNWVERNSYSCSVVHEGLHNHHTTKSFSRTPGKHHHHH
# Legend:
# Test in all cases: glycan array binding signal (z-score within array); higher = stronger binding
# Settings in all cases: glycan notation: IUPAC condensed, linker removed
# Fuc(a1-2)Gal = molecular target: Fuc(a1-2)Gal
# In short: (§1)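 Glycan array data were curated from 3228 arrays in the Consortium for Functional Glycomics database and kept only where the protein sequence was available. Glycan names were converted to IUPAC-condensed notation, and columns mapping to the same glycan were averaged. The binding signal is a within-array Z-score, averaged across arrays of the same protein sequence at different concentrations or buffers and across linkers. Negative Z-scores can be read as non-binding.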
# Fuc(a1-2)Gal(b1-3)GalNAc = molecular target: Fuc(a1-2)Gal(b1-3)GalNAc
# In short: as §1
# [1] = molecular target: Fuc(a1-2)Gal(b1-3)GalNAc(b1-3)Gal
# In short: as §1
# Fuc(a1-2)Gal(b1-3)GlcNAc = molecular target: Fuc(a1-2)Gal(b1-3)GlcNAc
# In short: as §1
# Fuc(a1-2)Gal(b1-4)Glc = molecular target: Fuc(a1-2)Gal(b1-4)Glc
# In short: as §1
# [2] = molecular target: Fuc(a1-2)Gal6S(b1-4)Glc6S
# In short: as §1
# Fuc(a1-2)[Gal(a1-3)]Gal = molecular target: Fuc(a1-2)[Gal(a1-3)]Gal
# In short: as §1
# [3] = molecular target: Fuc(a1-2)[GalNAc(b1-3)]Gal
# In short: as §1
# [4] = molecular target: Fuc(a1-3)[Gal(b1-4)]GlcNAc
# In short: as §1
# [5] = molecular target: Fuc(a1-3)[Gal(b1-4)]GlcNAc(b1-2)Man(a1-6)[Gal(b1-4)GlcNAc(b1-2)Man(a1-3)]Man(b1-4)GlcNAc(b1-4)GlcNAc
# In short: as §1
# [6] = molecular target: Fuc(a1-3)[Gal(b1-4)]GlcNAc(b1-4)Gal(b1-4)[Fuc(a1-3)]GlcNAc(b1-4)Gal(b1-4)[Fuc(a1-3)]GlcNAc
# In short: as §1
# [7] = molecular target: Fuc(a1-3)[Gal3S(b1-4)]GlcNAc6S
# In short: as §1
# [8] = molecular target: Gal(b1-4)GlcNAc(b1-6)Gal(b1-4)GlcNAc(b1-6)GalNAc
# In short: as §1
# [9] = molecular target: Gal3S(b1-3)[Fuc(a1-4)]GlcNAc
# In short: as §1
# Gal3S(b1-4)Glc6S = molecular target: Gal3S(b1-4)Glc6S
# In short: as §1
# Gal3S6S(b1-4)GlcNAc6S = molecular target: Gal3S6S(b1-4)GlcNAc6S
# In short: as §1
# Gal4S6S(b1-4)GlcNAc = molecular target: Gal4S6S(b1-4)GlcNAc
# In short: as §1
# Gal6S(b1-4)Glc6S = molecular target: Gal6S(b1-4)Glc6S
# In short: as §1
# [10] = molecular target: GlcNAc(a1-6)Gal(b1-4)GlcNAc
# In short: as §1
# GlcNAc(b1-3)Gal = molecular target: GlcNAc(b1-3)Gal
# In short: as §1
# [11] = molecular target: GlcNAc(b1-4)Gal(b1-4)GlcNAc
# In short: as §1
# [12] = molecular target: GlcNAc(b1-4)[GlcNAc(b1-6)]GalNAc
# In short: as §1
# [13] = molecular target: Man(a1-2)Man(a1-3)[Man(a1-6)]Man(a1-6)[Man(a1-2)Man(a1-3)]Man(b1-4)GlcNAc(b1-4)GlcNAc
# In short: as §1
# [14] = molecular target: Man(a1-3)[Man(a1-6)]Man(b1-4)GlcNAc(b1-4)GlcNAc
# In short: as §1
# Man(a1-6)Man = molecular target: Man(a1-6)Man
# In short: as §1
# [15] = molecular target: Neu5Ac(a2-6)Gal(b1-4)GlcNAc(b1-2)Man(a1-3)[Gal(b1-4)GlcNAc(b1-2)Man(a1-6)]Man(b1-4)GlcNAc(b1-4)GlcNAc
# In short: as §1
# [16] = molecular target: Neu5Ac(a2-6)Gal(b1-4)GlcNAc(b1-3)Gal(b1-4)GlcNAc
# In short: as §1
# [17] = molecular target: Neu5Ac(a2-8)Neu5Ac(a2-3)[GalNAc(b1-4)]Gal(b1-4)Glc
# In short: as §1
binder,measurement,setting,value
B1,glycan array binding signal (z-score),Fuc(a1-2)Gal,-0.228
same,glycan array binding signal (z-score),Fuc(a1-2)Gal(b1-3)GalNAc,-0.514
same,glycan array binding signal (z-score),[1],7.39
same,glycan array binding signal (z-score),Fuc(a1-2)Gal(b1-3)GlcNAc,0.04
same,glycan array binding signal (z-score),Fuc(a1-2)Gal(b1-4)Glc,0.163
same,glycan array binding signal (z-score),[2],1.99
same,glycan array binding signal (z-score),Fuc(a1-2)[Gal(a1-3)]Gal,0.424
same,glycan array binding signal (z-score),[3],-0.373
same,glycan array binding signal (z-score),[4],0.485
same,glycan array binding signal (z-score),[5],-0.32
same,glycan array binding signal (z-score),[6],-0.045
same,glycan array binding signal (z-score),[7],1.11
same,glycan array binding signal (z-score),[8],-0.381
same,glycan array binding signal (z-score),[9],-0.332
same,glycan array binding signal (z-score),Gal3S(b1-4)Glc6S,2.09
same,glycan array binding signal (z-score),Gal3S6S(b1-4)GlcNAc6S,3.49
same,glycan array binding signal (z-score),Gal4S6S(b1-4)GlcNAc,0.978
same,glycan array binding signal (z-score),Gal6S(b1-4)Glc6S,2.14
same,glycan array binding signal (z-score),[10],-0.14
same,glycan array binding signal (z-score),GlcNAc(b1-3)Gal,-0.151
same,glycan array binding signal (z-score),[11],-0.565
same,glycan array binding signal (z-score),[12],-0.223
same,glycan array binding signal (z-score),[13],-0.266
same,glycan array binding signal (z-score),[14],-0.235
same,glycan array binding signal (z-score),Man(a1-6)Man,-0.113
same,glycan array binding signal (z-score),[15],-0.245
same,glycan array binding signal (z-score),[16],-0.465
same,glycan array binding signal (z-score),[17],-0.453
